# Records with an inconclusive call do not appear. Values without a mark were called inactive. Unless noted, the call rests on the fitted dose curve.
# Molecular target: Beta-2 adrenergic receptor (Homo sapiens) (UniProt P07550)
# Assay: Adrenergic beta2 receptor (ADRB2) small molecule antagonists, cell-based qHTS assay (AID 1963592); further: nearly all actives have a fitted effect of over 50% in size
# Details: CHO-ADRB2 cells, isoproterenol-stimulated cAMP HTRF ratio, 0.5 h; series mostly up to 92.4 µM; activity change, negative = inhibition: at the top concentration
# In short: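 Cells (CHO, stable ADRB2 overexpression) incubated 18-20hr at 37C; compounds added from DMSO; agonist mix (1nM isoproterenol, 100uM IBMX, 25uM Ro-20-1724) added; 0.5hr RT; d2-cAMP and anti-cAMP-cryptate added; 1hr RT; 665/615 nm read.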
# On the % scale 0 is the no-effect control and ±100 the full control effect.
# Beta-2 adrenergic receptor (Homo sapiens), sequence (P07550 whole entry, looked up): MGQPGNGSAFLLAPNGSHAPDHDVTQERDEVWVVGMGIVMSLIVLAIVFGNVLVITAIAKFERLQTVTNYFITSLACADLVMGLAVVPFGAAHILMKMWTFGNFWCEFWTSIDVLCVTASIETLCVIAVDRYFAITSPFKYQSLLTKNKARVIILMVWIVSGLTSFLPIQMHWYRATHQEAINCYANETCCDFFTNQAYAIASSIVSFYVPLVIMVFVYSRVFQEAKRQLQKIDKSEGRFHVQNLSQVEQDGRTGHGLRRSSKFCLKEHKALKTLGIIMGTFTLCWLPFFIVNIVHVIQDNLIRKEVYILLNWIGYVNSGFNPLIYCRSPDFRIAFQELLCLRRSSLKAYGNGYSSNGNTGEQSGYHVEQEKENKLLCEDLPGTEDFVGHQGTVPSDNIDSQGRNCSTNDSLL
row,SMILES,"activity change, negative = inhibition"
1,CCOC=C(C(=O)OCC)C(=O)OCC,6.52%
2,CCC(=O)OCc1ccccc1,-5.17%
3,O=C1CC[C@H](C(=O)N2CCCCC2)N1,1.9% [at 42.5 µM]
4,C=C1CC/C=C(\C)CC[C@@H]2[C@@H]1CC2(C)C,0.425%
5,COc1cc(S(N)(=O)=O)cc(C(=O)O)c1OC,0.622% [at 42.5 µM]
6,C1COCCO1,-5.28%
7,CC/C=C/CCO,1.13%
8,CC(=O)N1CCN(c2ccc(O)cc2)CC1,6.29% [at 42.5 µM]
9,Cc1ncc(CO)c(CN)c1O,9.67% [at 42.5 µM]
10,CC(C)(C)c1ccc(CCC=O)cc1,-0.665%
11,CC1=C(O)C(=O)C(C)O1 (stereo unspecified),0.98%
12,CCOC(=O)[C@H](CCc1ccccc1)N[C@@H](C)C(=O)N1C(=O)N(C)C[C@H]1C(=O)O,0.323% [at 42.5 µM]
13,CCCCCCCCCCCCCCCCCC(=O)OCC(CC)CCCC (stereo unspecified),2.3%
14,NC(=O)Cc1cccc2ccccc12,-3.61%
15,Cc1cnccn1,-13.6%
16,O=Cc1ccc(Cl)cc1,0.519%
17,CCCCCCCCCCC,0.258%
18,CCCCOC(=O)CCS,-4.17%
19,COc1cc(C(=S)N2CCOCC2)cc(OC)c1OC,2.66% [at 42.5 µM]
20,CCCC(=O)Nc1ccc(O)c(C(C)=O)c1,-11.2% [at 42.5 µM]

row,SMILES,"activity change, negative = inhibition"
1,COc1cc2c(Nc3ccc(Br)cc3F)ncnc2cc1OCC1CCN(C)CC1,1.86% [at 42.5 µM]
2,CC(=O)c1ccc2c(c1)CCCC2,0.0222%
3,c1cnc2cc3c(cc2n1)C1CNCC3C1,-2.87% [at 42.5 µM]
4,O=Cc1ccc([N+](=O)[O-])cc1,1.7%
5,CCC(=O)O[C@@H]1C[C@H]2CC[C@]1(C)C2(C)C,-3.02%
6,CCNc1nc(N)nc(Cl)n1,12.7%
7,CN(C)CCCNCCC#N,-0.393%
8,O=C1CCN(c2ccccc2)N1,1.61%
9,O=C(O)c1ccc(OCCN2CCCCC2)cc1,0.873% [at 42.5 µM]
10,C=CC(C)(O)CC/C=C(/C)CCC=C(C)C (stereo unspecified),-13.2%
11,Cc1cc(CCC(=O)OCCOCCOCCOC(=O)CCc2cc(C)c(O)c(C(C)(C)C)c2)cc(C(C)(C)C)c1O,-0.289%
12,C1CCCC1,12%
13,NS(=O)(=O)c1ccccc1OC(F)(F)F,-0.994%
14,Clc1ccc2c(c1)Nc1ccccc1S2,-2.32% [at 42.5 µM]
15,CC(C)(O)C(=O)c1ccc(OCCO)cc1,1.28%
16,C[Si](C)(C)O[Si](C)(C)O[Si](C)(C)C,1.49%
17,[Cl][Nd]([Cl])[Cl],-2.7%
18,O=C(Cn1ccnc1[N+](=O)[O-])NCc1ccccc1,3.61% [at 42.5 µM]
19,O=C(O)CC(=O)O,2.82%

# Molecular target: D(2) dopamine receptor (Homo sapiens) (UniProt P14416)
# Assay: Dopamine D2 receptor (DRD2) small molecule agonists, cell-based qHTS assay (AID 1963594); further: nearly all actives have a fitted effect of over 35% in size
# Details: HEK293-DRD2 cAMP HTRF, agonist mode, 30 min; series mostly up to 92.4 µM; activation: at the top concentration
# In short: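 HEK293 cells stably expressing DRD2 were cultured 24 h at 37 C, then given Ro20-1724 (0.1 mM final) and compounds for 10 min at room temperature. NKH477 (200nM) was then added for 30 min. cAMP was read by HTRF.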
# D(2) dopamine receptor (Homo sapiens), sequence (P14416 whole entry, looked up): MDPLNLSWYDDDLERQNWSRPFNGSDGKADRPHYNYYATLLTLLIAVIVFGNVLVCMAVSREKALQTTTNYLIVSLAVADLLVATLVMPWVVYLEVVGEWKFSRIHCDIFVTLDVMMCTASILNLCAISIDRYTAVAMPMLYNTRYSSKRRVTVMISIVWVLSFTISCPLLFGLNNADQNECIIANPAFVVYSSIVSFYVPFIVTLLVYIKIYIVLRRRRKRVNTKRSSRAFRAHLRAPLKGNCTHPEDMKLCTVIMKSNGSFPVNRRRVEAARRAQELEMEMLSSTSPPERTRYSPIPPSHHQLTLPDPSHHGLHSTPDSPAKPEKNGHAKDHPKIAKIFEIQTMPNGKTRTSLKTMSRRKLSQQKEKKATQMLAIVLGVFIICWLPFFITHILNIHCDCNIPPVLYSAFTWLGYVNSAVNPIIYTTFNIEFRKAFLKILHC
row,SMILES,activation
1,CCOC=C(C(=O)OCC)C(=O)OCC,-0.49%
2,CCC(=O)OCc1ccccc1,-1.79%
3,C=C1CC/C=C(\C)CC[C@@H]2[C@@H]1CC2(C)C,-4.81%
4,COc1cc(S(N)(=O)=O)cc(C(=O)O)c1OC,-0.0372% [at 42.5 µM]
5,C1COCCO1,0.238%
6,CC/C=C/CCO,12.9%
7,CC(=O)N1CCN(c2ccc(O)cc2)CC1,-2.13% [at 42.5 µM]
8,Cc1ncc(CO)c(CN)c1O,-2.42% [at 42.5 µM]
9,CC(C)(C)c1ccc(CCC=O)cc1,2.92%
10,CC1=C(O)C(=O)C(C)O1 (stereo unspecified),1%
11,CCOC(=O)[C@H](CCc1ccccc1)N[C@@H](C)C(=O)N1C(=O)N(C)C[C@H]1C(=O)O,3.2% [at 42.5 µM]
12,CCCCCCCCCCCCCCCCCC(=O)OCC(CC)CCCC (stereo unspecified),0.19%
13,NC(=O)Cc1cccc2ccccc12,3.32%
14,Cc1cnccn1,-3.55%
15,O=Cc1ccc(Cl)cc1,-3.32%
16,CCCCCCCCCCC,12.2%
17,CCCCOC(=O)CCS,5.89%
18,COc1cc(C(=S)N2CCOCC2)cc(OC)c1OC,-2.62% [at 42.5 µM]
19,CCCC(=O)Nc1ccc(O)c(C(C)=O)c1,-0.245% [at 42.5 µM]

row,SMILES,activation
1,COc1cc2c(Nc3ccc(Br)cc3F)ncnc2cc1OCC1CCN(C)CC1,-9.49% [at 42.5 µM]
2,CC(=O)c1ccc2c(c1)CCCC2,-0.264%
3,c1cnc2cc3c(cc2n1)C1CNCC3C1,-3.03% [at 42.5 µM]
4,O=Cc1ccc([N+](=O)[O-])cc1,-3.13%
5,CCC(=O)O[C@@H]1C[C@H]2CC[C@]1(C)C2(C)C,-0.942%
6,CCNc1nc(N)nc(Cl)n1,-14.3%
7,CN(C)CCCNCCC#N,-0.954%
8,O=C1CCN(c2ccccc2)N1,-1.17%
9,O=C(O)c1ccc(OCCN2CCCCC2)cc1,2.75% [at 42.5 µM]
10,C=CC(C)(O)CC/C=C(/C)CCC=C(C)C (stereo unspecified),-2.69%
11,Cc1cc(CCC(=O)OCCOCCOCCOC(=O)CCc2cc(C)c(O)c(C(C)(C)C)c2)cc(C(C)(C)C)c1O,-8.23%
12,C1CCCC1,0.848%
13,NS(=O)(=O)c1ccccc1OC(F)(F)F,1.71%
14,Clc1ccc2c(c1)Nc1ccccc1S2,-1.12% [at 42.5 µM]
15,CC(C)(O)C(=O)c1ccc(OCCO)cc1,-1.99%
16,C[Si](C)(C)O[Si](C)(C)O[Si](C)(C)C,-5.16%
17,[Cl][Nd]([Cl])[Cl],0.966%
18,O=C(Cn1ccnc1[N+](=O)[O-])NCc1ccccc1,13.1% [at 42.5 µM]
19,O=C(O)CC(=O)O,1.09%

# Molecular target: D(2) dopamine receptor (Homo sapiens) (UniProt P14416)
# Assay: Dopamine D2 receptor (DRD2) small molecule antagonists, cell-based qHTS assay (AID 1963595; active means well fitted inhibition curve with a large enough effect in the signal ratio in the repeat runs, with a control signal flat; the % refers to the signal ratio)
# Details: HEK293-DRD2 cAMP HTRF antagonist mode; series mostly up to 92.4 µM; activity change, negative = inhibition: at the top concentration
# In short: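 Antagonism was scored as restored cAMP in HEK293-DRD2 cells. These cells were stimulated with 200 nM NKH477 and 12 nM quinpirole for 30 min at room temperature, in the presence of 0.1 mM Ro20-1724.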
row,SMILES,"activity change, negative = inhibition"
1,CCOC=C(C(=O)OCC)C(=O)OCC,-2.06%
2,CCC(=O)OCc1ccccc1,-7.53%
3,O=C1CC[C@H](C(=O)N2CCCCC2)N1,0.453% [at 42.5 µM]
4,C=C1CC/C=C(\C)CC[C@@H]2[C@@H]1CC2(C)C,-11.2%
5,COc1cc(S(N)(=O)=O)cc(C(=O)O)c1OC,6.77% [at 42.5 µM]
6,C1COCCO1,-2.92%
7,CC/C=C/CCO,16.4%
8,CC(=O)N1CCN(c2ccc(O)cc2)CC1,8.51% [at 42.5 µM]
9,Cc1ncc(CO)c(CN)c1O,4.56% [at 42.5 µM]
10,CC(C)(C)c1ccc(CCC=O)cc1,0.277%
11,CC1=C(O)C(=O)C(C)O1 (stereo unspecified),-1.6%
12,CCOC(=O)[C@H](CCc1ccccc1)N[C@@H](C)C(=O)N1C(=O)N(C)C[C@H]1C(=O)O,-13% [at 42.5 µM]
13,CCCCCCCCCCCCCCCCCC(=O)OCC(CC)CCCC (stereo unspecified),4.07%
14,NC(=O)Cc1cccc2ccccc12,-1.94%
15,Cc1cnccn1,3.77%
16,O=Cc1ccc(Cl)cc1,1.16%
17,CCCCCCCCCCC,3.61%
18,CCCCOC(=O)CCS,-17.8%
19,COc1cc(C(=S)N2CCOCC2)cc(OC)c1OC,0.362% [at 42.5 µM]
20,CCCC(=O)Nc1ccc(O)c(C(C)=O)c1,-1.13% [at 42.5 µM]

row,SMILES,"activity change, negative = inhibition"
1,COc1cc2c(Nc3ccc(Br)cc3F)ncnc2cc1OCC1CCN(C)CC1,7.29% [at 42.5 µM]
2,CC(=O)c1ccc2c(c1)CCCC2,-0.711%
3,c1cnc2cc3c(cc2n1)C1CNCC3C1,3.32% [at 42.5 µM]
4,O=Cc1ccc([N+](=O)[O-])cc1,4.72%
5,CCC(=O)O[C@@H]1C[C@H]2CC[C@]1(C)C2(C)C,-10.1%
6,CCNc1nc(N)nc(Cl)n1,-10.3%
7,CN(C)CCCNCCC#N,-2.27%
8,O=C1CCN(c2ccccc2)N1,-5.81%
9,O=C(O)c1ccc(OCCN2CCCCC2)cc1,5.62% [at 42.5 µM]
10,C=CC(C)(O)CC/C=C(/C)CCC=C(C)C (stereo unspecified),-1.42%
11,Cc1cc(CCC(=O)OCCOCCOCCOC(=O)CCc2cc(C)c(O)c(C(C)(C)C)c2)cc(C(C)(C)C)c1O,-19.4%
12,C1CCCC1,-7.06%
13,NS(=O)(=O)c1ccccc1OC(F)(F)F,10.9%
14,Clc1ccc2c(c1)Nc1ccccc1S2,1.26% [at 42.5 µM]
15,CC(C)(O)C(=O)c1ccc(OCCO)cc1,-0.252%
16,C[Si](C)(C)O[Si](C)(C)O[Si](C)(C)C,-1.14%
17,[Cl][Nd]([Cl])[Cl],3.52%
18,O=C(Cn1ccnc1[N+](=O)[O-])NCc1ccccc1,-4.92% [at 42.5 µM]
19,O=C(O)CC(=O)O,2.61%

# Source: PubChem BioAssay (Tox21)
